Data as given in the antibiotic and cytotoxicity screens of Wong et al. (2023).
About 3,300 (8.5%) of roughly 39,000 compounds were called active. Only a selection was taken, and actives are over-represented in it overall.

Each molecule was assayed on HepG2 (assay: cytotoxicity call (relative viability < 0.9)). Conditions: 10 µM.

Compound | cytotoxicity call
Cc1ccc(S(=O)(=O)Nc2ccc3c(c2)C(=O)N([C@@H](C)CO)C[C@@H](C)[C@H](CN(C)Cc2ccc(Oc4ccccc4)cc2)O3)cc1 | inactive
C[C@@H]1CN([C@H](C)CO)C(=O)c2cccc(NS(C)(=O)=O)c2O[C@@H]1CN(C)Cc1ccc2c(c1)OCO2 | inactive
C[C@@H]1CN([C@@H](C)CO)C(=O)Cc2cc(NC(=O)Nc3ccc(C(F)(F)F)cc3)ccc2O[C@H]1CN(C)Cc1ccc(Cl)c(Cl)c1 | active
Cc1ccc(S(=O)(=O)N(C)C[C@@H]2Oc3ncc(C#Cc4ccc(F)cc4)cc3C(=O)N([C@H](C)CO)C[C@@H]2C)cc1 | inactive
C=CC1=C(C)C2=NC/1=C\C1=NC(=C\C3=NC(=C\C4=NC(=C\2)/C(C)=C4CCC(=O)O)/C(CCC(=O)O)=C3C)/C(C=C)=C1C | inactive
O=C(O)c1ccc(-n2nc(-c3ccccc3O)nc2-c2ccccc2O)cc1 | active
CO[C@@H]1CN(C)C(=O)c2cc(NS(=O)(=O)CC(F)(F)F)ccc2OC[C@H](C)N(Cc2cccnc2)C[C@@H]1C | inactive
C[C@@H]1CN([C@H](C)CO)C(=O)c2cc(NC(=O)Nc3ccc(C(F)(F)F)cc3)ccc2O[C@H]1CN(C)Cc1ccc(Cl)c(Cl)c1 | active
COc1ccc([C@H]([C@@H](O)Cc2ccccc2)N(CC#C[C@@H](O)c2ccccc2)[C@@H](Cc2ccccc2)C(OC)OC)cc1 | inactive
Cc1noc(C)c1NC(=O)N(C)C[C@H]1OCCCC[C@@H](C)Oc2ccc(NC(=O)CCC(F)(F)F)cc2C(=O)N([C@H](C)CO)C[C@H]1C | inactive
C[C@H](CO)N1C[C@H](C)[C@H](CN(C)S(=O)(=O)c2ccc(F)cc2)Oc2ncc(Br)cc2C1=O | inactive
C[C@@H]1CN([C@@H](C)CO)C(=O)c2cc(NS(C)(=O)=O)ccc2O[C@H]1CN(C)C(=O)Nc1ccc2c(c1)OCO2 | inactive
C[C@@H]1CCCCO[C@@H](CN(C)Cc2ccc(Cl)c(Cl)c2)[C@@H](C)CN([C@H](C)CO)C(=O)c2cc(NC(=O)CCCN(C)C)ccc2O1 | active
CCOC(=O)[C@H]1CC(C)=NNC1=O | inactive
Cc1ccc(S(=O)(=O)Nc2ccc3c(c2)C(=O)N([C@@H](C)CO)C[C@H](C)[C@H](CN(C)Cc2ccc(-c4ccccc4)cc2)O3)cc1 | inactive
COc1ccc(-c2coc3cc(OC)cc(OC)c3c2=O)cc1 | inactive
CN1CCN(C(=O)C[C@H]2CC[C@H]3[C@@H](COC[C@H](O)CN3C(=O)Nc3ccc4c(c3)OCO4)O2)CC1 | inactive
C[C@@H]1CN([C@H](C)CO)C(=O)c2cc(NC(=O)Nc3ccccc3)ccc2O[C@H]1CN(C)Cc1ccc(Cl)c(Cl)c1 | inactive
C[C@H](CO)N1C[C@H](C)[C@H](CN(C)S(=O)(=O)c2ccccc2F)Oc2ncc(C#Cc3ccncc3)cc2C1=O | active
C[C@@H]1CCCCO[C@@H](CN(C)C(=O)NC2CCCCC2)[C@@H](C)CN([C@H](C)CO)C(=O)c2cc(NC(=O)c3ccncc3)ccc2O1 | inactive
C[C@@H]1CN([C@H](C)CO)C(=O)c2cc(NC(=O)Nc3ccccc3)ccc2O[C@@H]1CN(C)C(=O)Nc1ccc(C(F)(F)F)cc1 | inactive

Compound | cytotoxicity call
COc1cccc(NC(=O)N2C[C@H](O)COC[C@@H]3O[C@@H](CC(=O)NCc4ccccc4F)CC[C@H]32)c1 | inactive
O=C(CN1CCOCC1)NCC[C@H]1CC[C@@H](NS(=O)(=O)c2ccc(F)cc2)[C@H](CO)O1 | inactive
C[C@H]1[C@H]([Si](C)(C)F)[C@@H](CCO)O[C@]12C(=O)N(Cc1cccc(N(C=O)c3ccccc3)c1)c1ccccc12 | inactive
COCC(=O)N(C)C[C@@H]1Oc2cc(-c3ccc(C#N)cc3)ccc2S(=O)(=O)N([C@H](C)CO)C[C@@H]1C | inactive
CCCN1C[C@@H](C)[C@H](OC)CN(C)C(=O)c2cc(NS(=O)(=O)c3cn(C)cn3)ccc2OC[C@@H]1C | inactive
C[C@H]1CN([C@@H](C)CO)C(=O)Cc2cc(NS(=O)(=O)c3cccs3)ccc2O[C@H]1CN(C)Cc1ccncc1 | inactive
Cc1noc(C)c1S(=O)(=O)Nc1ccc2c(c1)CC(=O)N([C@H](C)CO)C[C@H](C)[C@H](CN(C)S(=O)(=O)c1ccccc1)O2 | inactive
C[C@@H]1CN([C@@H](C)CO)S(=O)(=O)c2ccc(C#Cc3ccccc3F)cc2O[C@@H]1CN(C)C(=O)Cc1cccnc1 | active
Cc1cc(=O)n2nc(S(C)(=O)=O)nc2[nH]1 | inactive
Cc1coc(C)c1C(=O)O[C@@H]1O[C@@H](C)[C@H](O)[C@@H](O)[C@H]1O | active
COc1ccc(S(=O)(=O)Nc2cccc3c2O[C@@H](CN(C)Cc2ccc(-c4ccccc4)cc2)[C@@H](C)CN([C@@H](C)CO)C3=O)cc1 | inactive
C[C@@H]1CN([C@@H](C)CO)C(=O)c2cc(NC(=O)Cn3cnnn3)ccc2O[C@H]1CN(C)Cc1ccc(-c2ccccc2)cc1 | inactive
C[C@H](CO)N1C[C@H](C)[C@@H](CN(C)Cc2ccncc2)OCCCC[C@H](C)Oc2ccc(NC(=O)NC3CCCCC3)cc2C1=O | inactive
C[C@H](CO)N1C[C@H](C)[C@H](CN(C)Cc2ccc(-c3ccccc3)cc2)Oc2ccc(NS(=O)(=O)c3ccccc3)cc2CC1=O | active
C[C@H](CO)N1C[C@H](C)[C@H](CN(C)C(=O)Nc2ccc(C(F)(F)F)cc2)OCCCC[C@H](C)Oc2ccc(N(C)C)cc2C1=O | inactive
C[C@H](CO)N1C[C@H](C)[C@H](CN(C)Cc2ccc(C(F)(F)F)cc2)Oc2ccc(NC(=O)Nc3ccc4c(c3)OCO4)cc2C1=O | inactive
C[C@@H]1CN([C@@H](C)CO)C(=O)c2cccc(NS(=O)(=O)c3cccs3)c2O[C@@H]1CN(C)CC1CC1 | inactive
CN(C)CCCNC(=O)C[C@H]1CC[C@H]2[C@@H](COc3ccc(NC(=O)c4ccccc4F)cc3C(=O)N2C)O1 | inactive
C[C@H]1CCCCO[C@H](CN(C)Cc2ccc(Cl)c(Cl)c2)[C@@H](C)CN([C@@H](C)CO)C(=O)c2cc(NC(=O)Nc3ccc(F)cc3)ccc2O1 | active
CO[C@@]12[C@H](COC(N)=O)C3=C(C(=O)C(C)=C(N)C3=O)N1C[C@@H]1N[C@@H]12 | inactive
CC(C)C(N)C(=O)OCCOCn1cnc2c(=O)[nH]c(N)nc21.Cl (configuration not stated) | inactive

Compound | cytotoxicity call
O=C(C[C@@H]1CC[C@H](NS(=O)(=O)c2ccccc2)[C@H](CO)O1)NCc1ccncn1 | inactive
CN1CCN(C(=O)C[C@@H]2C[C@H]3c4cc(NC(=O)c5ccc6c(c5)OCO6)ccc4O[C@H]3[C@@H](CO)O2)CC1 | inactive
Cc1noc(C)c1S(=O)(=O)Nc1ccc2c(c1)CC(=O)N([C@H](C)CO)C[C@@H](C)[C@@H](CN(C)CC1CC1)O2 | inactive
O=C(CN1CCOCC1)NCC[C@H]1CC[C@H](NS(=O)(=O)c2ccc(F)cc2)[C@H](CO)O1 | inactive
C[C@H](CO)N1C[C@H](C)[C@H](CN(C)C(=O)Nc2cccc3ccccc23)Oc2c(NC(=O)Nc3ccc(C(F)(F)F)cc3)cccc2C1=O | active
CO[C@H]1CN(C)C(=O)c2cc(NC(=O)Nc3cccc(Cl)c3)ccc2OC[C@@H](C)N(C(=O)Nc2c(C)noc2C)C[C@@H]1C | inactive
COc1ccc(S(=O)(=O)Nc2ccc3c(c2)C(=O)N([C@H](C)CO)C[C@@H](C)[C@@H](CN(C)S(=O)(=O)c2ccc(Cl)cc2)OCCCC[C@@H](C)O3)cc1 | inactive
C[C@@H]1CN([C@@H](C)CO)C(=O)c2cc(NC(=O)Nc3ccccc3)ccc2O[C@H]1CN(C)Cc1ccc(Cl)c(Cl)c1 | active
C[C@@H]1CCCCO[C@H](CN(C)Cc2ccc3c(c2)OCO3)[C@H](C)CN([C@@H](C)CO)C(=O)c2cc(NS(=O)(=O)c3ccc(Cl)cc3)ccc2O1 | active
C[C@H]1CN([C@@H](C)CO)C(=O)c2cccc(NC(=O)c3ccc(-c4nccs4)cc3)c2O[C@H]1CN(C)S(C)(=O)=O | inactive
C[C@@H]1CN([C@H](C)CO)C(=O)Cc2cc(NC(=O)Nc3ccccc3)ccc2O[C@@H]1CN(C)S(=O)(=O)c1cn(C)cn1 | inactive
C=CC[C@@H](CC(=O)N[C@@H](CO)Cc1ccccc1)C(=O)NCCOC(=O)[C@H](CC=C)CC(=O)OC(C)(C)C | inactive
C[C@H](CO)N1C[C@H](C)[C@H](CN(C)CC2CCCCC2)Oc2c(NC(=O)Nc3ccc(C(F)(F)F)cc3)cccc2C1=O | inactive
C[C@@H]1CCCCO[C@@H](CN(C)S(=O)(=O)c2ccc(F)cc2)[C@H](C)CN([C@@H](C)CO)C(=O)c2cc(NC(=O)NC3CCCCC3)ccc2O1 | inactive
CNC(=O)[C@H]1O[C@@H](n2cnc3c(NCc4cccc(I)c4)ncnc32)[C@H](O)[C@@H]1O | inactive
Cc1ccc(S(=O)(=O)Nc2ccc3c(c2)C(=O)N([C@@H](C)CO)C[C@@H](C)[C@H](CN(C)Cc2ccc(-c4ccccc4)cc2)O3)cc1 | inactive
COc1ccc(NC(=O)Nc2ccc3c(c2)C(=O)N([C@@H](C)CO)C[C@@H](C)[C@@H](CN(C)C(=O)Nc2ccc(C(F)(F)F)cc2)OCCCC[C@@H](C)O3)cc1 | inactive
CO[C@@H]1CN(C)C(=O)c2cc(NS(=O)(=O)c3cn(C)cn3)ccc2OC[C@H](C)N(CC2CC2)C[C@@H]1C | inactive
C[C@@H]1CN([C@@H](C)CO)C(=O)CCCn2nncc2CO[C@H]1CN(C)C(=O)C1CC1 | inactive
COc1ccc(OC)c(S(=O)(=O)N2[C@@H]3CC[C@@H](C3)[C@H]2c2nc3cccc(OCc4ccc(F)cc4)c3[nH]2)c1 | inactive
C[C@@H]1CN([C@@H](C)CO)S(=O)(=O)c2ccc(Br)cc2O[C@H]1CN(C)C(=O)c1ccccc1 | inactive
